Measurements from PubChem BioAssay AID488841 (Sanford-Burnham Center for Chemical Genomics, 2010).
Among all 1,400 compounds or so, about 380 (27%) were called active.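 Rule for the calls: active = mean inhibition above 50% across duplicate retests at 10 µM; inactive = the rest.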 The list shows a part of the results.

Assay: inhibition of NALP1/ASC/caspase-1 reporter signal in yeast, confirmation, NALP1 inhibitor project, S. cerevisiae, luminescence, single concentration (AID 488841);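 note: plate controls were DMSO in galactose medium for no effect and cells in plain SD medium for full effect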
Conditions: S. cerevisiae NALP1/ASC/Caspase-1 reporter, beta-gal luminescence; at 10 µM; stronger effect = higher value

inhibition, inactive:
CCOC(=O)c1ccc(NC(=O)CSc2nnc(CNc3ccc(C)cc3)n2C)cc1 32.1%
CC1CCN(CCOc2cccc(Br)c2)CC1 36%
COc1ccccc1NC(=O)C1=C(C)NC(=O)NC1c1cccs1 (centres undefined) 27.1%
O=C(COc1ccc(Br)cc1Br)NC(=S)Nc1cccc(CO)c1 29.1%
O=C(O)c1cccnc1C(=O)N1CCc2c([nH]c3ccccc23)C1C(F)(F)F (centres undefined) 0.7%
CCCOc1ccc(OCCSc2ncccn2)cc1 39.4%
CC(C)c1ccc(NCCC(=O)c2cccs2)cc1 44.8%
CC(C)(C#CCN1CCCCC1)OCCOC(c1ccccc1)c1ccccc1 28.1%
CCCCCC(=O)Nc1ccc2oc(-c3cccnc3)nc2c1 44.2%
CCOC(=O)N1CCN(c2c(NCCOC)c(=O)c2=O)CC1 26.4%
COC(=O)C(Cc1ccccc1)NC(=O)COc1ccc(C(C)(C)C)cc1 (centres undefined) 36.6%
O=C(COC(=O)c1ccc(-c2ccc([N+](=O)[O-])cc2)o1)NC(=O)NC1CCCCC1 37.8%
CN(C=[N+](C)C)c1cccc2c1C(=O)c1ccccc1C2=O 37%
CCN(c1ccccc1)S(=O)(=O)c1cc(NC(=O)Nc2ccccc2C#N)ccc1Cl 17.4%
Fc1ccc(Nc2nc(Oc3ccccc3F)nc(N3CCCC3)n2)cc1 29.2%
COC(=O)c1cc(OC)c(OC)cc1NC(=S)N1CCN(c2ccccc2)CC1 30%
c1ccc(CCNc2nc(-c3cccnc3)cs2)cc1 32.7%
COc1ccc(Cc2nnc(SC)[nH]c2=O)cc1 22.6%
O=C(NCCCN1CCc2ccccc2C1)Nc1ccc(Br)cc1 25.1%
Cn1c(/C(C#N)=C/C2CC=CCC2)nc2ccccc21 (centres undefined) 37%
Cc1ccc(S(=O)(=O)N(C)C)cc1NC(=O)Nc1ccccc1F 21.1%
COc1ccc(N(C)C2=NS(=O)(=O)c3ccccc32)cc1 27.9%
Cc1nc(-c2ccccc2)cn2c1nc1ccccc12 49%
CCc1ccc(OCCCC(=O)Nc2cccc(C(=O)O)c2)cc1 27.1%
CN(Cc1ccccc1)c1ncnc2c1cnn2-c1ccccc1 49.5%
Cc1cc(C)c(NC(=O)/C(=C/c2ccccc2)c2ccccc2)c(C)c1 31.8%
O=C(CN1CCCCC1)Nc1nc(-c2ccc(F)c(F)c2)cs1 43.3%
c1ccc(-c2noc(-c3ccccc3-c3ccccc3)n2)cc1 23.8%
CC(C)Oc1ccc(NC(=O)CCC(=O)O)cc1 21.6%
Cc1ccsc1/C=N/n1c(-c2ccccn2)n[nH]c1=S 37.9%
Cc1ccc(C(=O)NCc2ccco2)cc1S(=O)(=O)Nc1cccc(Cl)c1 25.1%
Cc1noc2ncc(C(=O)c3cc(F)ccc3O)cc12 17.8%
CCOC(=O)C1CCCCN1Cc1ccc(F)c(Br)c1 (centres undefined) 31.7%
CCOC(=O)c1nnc(-c2ccc(C)cc2)nc1Sc1ccc(Cl)cc1 10.3%
CCN1CCN(Cc2cccc(Oc3ccccc3)c2)CC1 34.3%
Cc1cc(Cl)c(OCCCN2CCCCC2)c(Br)c1 33.4%
CCN1/C(=C/c2ccc3ccc(C)cc3[n+]2CC)Sc2ccccc21 21.4%
Cc1ccc(NC2(C#N)C(=O)Nc3ccccc32)cc1 (centres undefined) 30.8%
N#Cc1cccc(N=Cc2c(O)ccc3ccccc23)c1 24.8%
COc1ccc(NC(=O)C2CCN(C(=O)c3ccc(OC)cc3)CC2)cc1 18.7%
COC(=O)CSC1=C(C#N)C(=O)NC(c2ccccc2)S1 (centres undefined) 28.1%
CSc1ccccc1NC(=O)Nc1ccccc1Cl 30%
COC1=C(Nc2ccc(O)cc2)C(=O)c2ccccc2C1=O 32.3%
CN(C)c1nc(N)nc(CSc2nnnn2-c2ccc(C(=O)O)cc2)n1 29.5%
Cc1c(N)c(C(C)(C)C)cc(C(C)(C)C)c1[N+](=O)[O-] 29.1%
O=C(CSc1ncn[nH]1)NC12CC3CC(CC(C3)C1)C2 22.3%
COc1ccccc1/C=N\N=C(\N)c1ccccn1 43.3%

inhibition, active:
CC[n+]1c(/C=C/c2ccc(N(C)C)cc2)ccc2ccccc21 85.5%
COc1ccc(CNc2cccc(F)c2)cc1Br 62%
C(=C\c1nc(N2CCCC2)c2ccccc2n1)/c1ccccc1 78.1%
CCCNC(=O)c1cc2c3ccccc3n(C)c2s1 69.2%
Cc1ccc(C(=O)O)cc1N=Cc1cc(Br)cc(Br)c1O 59%
O=C(NC1CCCCC1)c1noc2c1CCCCC2 70.2%
N#Cc1ccc(NC(=O)Nc2ccc(Cl)cc2)cc1 67%
CCOC(=O)C(C(=O)OCC)C(C(=O)OCC)N1CCOCC1 (centres undefined) 64.8%
CCCCCCNc1nc(NCc2ccco2)nc(OCC)n1 52.5%
Nc1nc2ccc(Oc3ccccc3)cc2s1 88.2%
Clc1ccc(OCCOCCN2CCc3ccccc3C2)c(Cl)c1 52.3%
CC1CCc2nc3sc4c(c3c(N)c2C1)CCCC4 (centres undefined) 56.2%
COc1cc(N2C(=O)CSC2=S)cc(OC)c1OC 78.7%
O=C(NC(=S)Nc1cccnc1)c1cc2ccccc2o1 55.4%
CN(C)CCCN(C(=O)CCS(=O)(=O)c1ccccc1)c1nc2cc3c(cc2s1)OCO3 61.2%
COc1cc(/C=C2/CCc3ccccc3C2=O)cc(OC)c1OC 53%
CCOc1ccc(NC(=O)c2csc3c2CCCC3)cc1 52.4%
